Bioassay records (PubChem BioAssay)
Rows were chosen to be rich in hits. Some 5.8% of all compounds tested hit in one or more screens of this group.
PINK1 expr mod = changes PINK1 expression; PINK1 immunofluorescence, high-content cytometry, 24 h; Potency, µM (doses to about 76.6 µM), inactives show at the top dose activation (PINK1 increase), actives largely listed as activators; 410,000 compounds, 0.2% hits; active = well fitted activation curve with a large enough effect; inconclusive = small, poorly fitted or top-dose-only effect; cell line not stated here; note: % of control where 0% means no effect; nearly all actives have a fitted effect of over 65% in size
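Measures PINK1 amount and localization on or inside mitochondria by immunofluorescence. Stable cells get compounds at 5 concentrations for 24 hours before fixation and staining; CCCP controls included.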
12-LOX inh = inhibitors of human 12S-lipoxygenase ALOX12 | P18054 | 580,000 compounds, 1.1% hits | purified 12hLO, xylenol orange hydroperoxide absorbance | Potency, µM (doses to about 108 µM), inactives show top-dose activity change, negative = inhibition, most hits filed as inhibitors; note: % is set by controls: 0 for no effect and ±100 for the full control effect
Target sequence (P18054 whole entry, looked up): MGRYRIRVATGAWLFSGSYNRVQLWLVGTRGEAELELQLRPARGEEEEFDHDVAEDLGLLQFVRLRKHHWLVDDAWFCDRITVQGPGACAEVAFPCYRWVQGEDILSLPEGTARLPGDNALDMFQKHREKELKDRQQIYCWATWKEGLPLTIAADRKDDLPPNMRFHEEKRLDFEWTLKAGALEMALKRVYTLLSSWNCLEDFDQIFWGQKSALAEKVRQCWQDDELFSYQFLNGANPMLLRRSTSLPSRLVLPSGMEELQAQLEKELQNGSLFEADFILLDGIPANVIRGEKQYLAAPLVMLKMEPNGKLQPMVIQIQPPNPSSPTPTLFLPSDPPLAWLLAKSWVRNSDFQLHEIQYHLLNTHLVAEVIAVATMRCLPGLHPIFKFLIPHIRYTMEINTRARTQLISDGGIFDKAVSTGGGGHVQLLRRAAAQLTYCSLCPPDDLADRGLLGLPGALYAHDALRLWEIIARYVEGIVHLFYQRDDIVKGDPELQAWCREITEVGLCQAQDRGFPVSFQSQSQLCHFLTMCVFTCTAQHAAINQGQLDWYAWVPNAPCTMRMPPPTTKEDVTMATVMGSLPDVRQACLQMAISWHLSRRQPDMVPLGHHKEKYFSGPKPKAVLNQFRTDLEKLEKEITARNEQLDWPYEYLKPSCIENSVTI
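Purified human 12hLO at 150 nM in 25 mM Hepes, 0.01% Triton X-100, pH 7.0, preincubated 15 min at room temperature with compound. Reaction started with 40 uM arachidonic acid, 30 min at room temperature. Hydroperoxide measured by Fe-xylenol orange, 573/405 nm absorbance ratio.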
SW480 rereplic = inducers of DNA re-replication in SW480 colon cancer cells; SW480 DNA re-replication, Hoechst DNA content imaging, 48 h; AID 624297; 340,000 compounds, 1.8% hits; Potency, µM (series often up to 46.1 µM), for inactives: at the highest dose re-replication activation, hits mostly activators; note: % of control where 0% means no effect; nearly all actives have a fitted effect of over 55% in size
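Per well, 250 cells were exposed to pinned compound for 48 hr. Nuclear DNA was visualised with Hoechst (40 min, 37 C) and total object intensity recorded by fluorescence scanning.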
KB-V1 MDR tox = KB-V1 MDR subline cytotoxicity | Potency, µM (highest dose often 46.1 µM), hits mostly cytotoxic | 400,000 compounds, 3.4% hits | KB-V1 MDR cells viability, CellTiter-Glo, 72 h; note: % is set by controls: 0 for no effect and ±100 for the full control effect; nearly all actives have a fitted effect of over 60% in size
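Luminescent ATP read-out (CellTiter-Glo, 10 min) measures survival of drug-selected KB-V1 MDR cells after 72 h, 37 degrees C compound exposure. Medium: phenol-red-free DMEM, 10% FBS. Values from fitted concentration-response curves.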
KB-3-1 tox = kills parental KB-3-1 adenocarcinoma cells; 400,000 compounds, 1.4% hits; Potency, µM (highest dose often 46.1 µM), most hits filed as cytotoxic; AID 1347075; KB-3-1 viability, CellTiter-Glo ATP luminescence, 72 h; note: % is set by controls: 0 for no effect and ±100 for the full control effect; nearly all actives have a fitted effect of over 60% in size
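Parental KB-3-1 adenocarcinoma cells in phenol-red-free DMEM with 10% FBS were pin-treated with compounds at several concentrations, incubated 72 h at 37 °C, and viability read by CellTiter-Glo luminescence; concentration-effect curves were fitted after normalization.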
MCF10A rereplic = DNA re-replication induction in MCF 10a cells. Potency, µM (highest dose often 46.1 µM), for the others: at the top dose activity, positive = re-replication, most hits filed as activators. MCF 10A DNA re-replication, Hoechst nuclear intensity, 48 h. 350,000 compounds, 2.9% hits. AID 624296; note: % of control where 0% means no effect; nearly all actives have a fitted effect of over 50% in size
* = called active by the depositor; i = inactive; ? = inconclusive; . = not tested or not shown; [ ] = remark or other dose. Unless noted, calls come from the whole dose curve; as a rule, active = well fitted curve in the direction sought with a large enough effect; inconclusive = small, poorly fitted or top-dose-only effect, or another doubt; inactive = no such curve, though single readings can be large; an effect the other way counts as inactive or inconclusive. Potency is the fitted concentration of half-maximal effect.

SMILES	PINK1 expr mod	12-LOX inh	SW480 rereplic	KB-V1 MDR tox	KB-3-1 tox	MCF10A rereplic
Cc1nn2c(c1-c1ccccc1C(C)C)N(Cc1ccc3c(c1)CCO3)CCC2	.	4.4%[176 µM]	.	.	.	.
CNC(=O)CC1C(=O)N(Cc2ccccc2)C(=S)N1NC(=O)c1cccc(F)c1 (stereo unspecified)	4.1%	-23.7%	-9.0%	20.6µM*	i	-7.3%
COc1cccc(NC(=O)c2oc3ccc(S(=O)(=O)N4CCCCCC4)cc3c2C)c1	-2.0%	-16.3%	.	i	i	.
CN(C)/C=C\C(=O)c1ccc(Br)cc1	.	3.98µM*	.	.	.	.
COc1ccc(S(=O)(=O)N2CCN(C(=O)c3c(C)nn(-c4ccccc4)c3C)CC2)cc1	-2.0%	352.3%	-2.4%	13µM*	i	4.7%
Nc1cccc(CCc2nc3cc4ccccc4cc3[nH]2)c1	18.2%	-12.3%	3.66µM*	5.8µM*	5.17µM*	7.31µM*
CCOc1ccc(NC(=O)c2nc(S(=O)(=O)Cc3ccc(C)cc3)ncc2Cl)cc1	6.0%	-29.0%	.	i	?	.
Cc1c(/C=C/C(=O)c2cccs2)cnn1C	0.2%	32.5%	?	i	i	20.6µM*
CC(C)CCn1cnc2c1c(=O)n(CC(=O)NCC1CCCO1)c(=O)n2Cc1ccccc1 (stereo unspecified)	.	14.6%	.	.	.	.
N#Cc1nc(COc2ccc(F)cc2)oc1NCc1ccc(F)cc1	.	4.2%	.	.	.	.
COC(=O)COc1ccc2c(=O)c(Oc3ccc(C(=O)OC)cc3)c(C)oc2c1	.	-12.0%	.	.	.	.
c1cc(Nc2cccc3nccnc23)c2nccnc2c1	1.3%	-0.3%	8.2µM*	?	?	13.4%
COC(=O)c1cn(NC(=O)c2ccc(OC)c(OC)c2)c(=O)c2ccccc12	?	0.0%	-4.6%	i	i	-9.0%
COc1cccc(N2C(=O)NC(=NC3CCCC3)C23CCCN([S+](=O)([O-])c2cccc(C(F)(F)F)c2)C3)c1 (stereo unspecified)	.	1.4%[6.33 µM]	.	.	.	.
CCNC(=O)C(Sc1ccccc1)c1ccccc1 (stereo unspecified)	-4.6%	2.0%	-5.3%	i	i	1.0%
CCOC(=O)c1cnc2ccccc2c1N1CCC(CO)CC1	.	-15.0%	.	.	.	.
O=C(NCc1ccnc(N2CCCC2)c1)c1ccc(Cl)c(S(=O)(=O)N2CCCCCC2)c1	.	19.7%	.	.	.	.
COc1cccc(N(CC(=O)Nc2ccc3c(c2)OCO3)S(=O)(=O)c2ccccc2)c1	-2.8%	-22.0%	16.5%	16.4µM*	i	9.2%
Cc1cc(C)nc(Nc2nc(=O)c3ccccc3s2)n1	3.4%	?	-5.0%	?	i	-1.6%
O=C(NC(=S)Nc1cccc(Cl)c1N1CCCCC1)c1ccco1	18.5%[38.3 µM]	?	18.4µM*	i	i	?
N#C/C(=C/c1cn(-c2ccccc2)nc1-c1cccc(S(=O)(=O)N2CCOCC2)c1)C(=O)NCc1ccco1	3.8%	6.2%	-10.3%	i	i	1.3%
CCc1nnc(NC(=O)c2nc(S(=O)(=O)Cc3cccc(C)c3)ncc2Cl)s1	-0.7%	1.8%	5.8µM*	?	20.6µM*	?
COn1c2c(c3c4nonc4ccc31)CCCC2	-1.2%[38.3 µM]	?	3.0%	18.4µM*	i	9.7%
O=C(COc1ccccc1)Nc1cccc2cccnc12	.	1.7%	.	.	.	.
COc1cccc(NC(=O)CCc2c(C)c3ccc(OC)c(C)c3oc2=O)c1	.	-2.0%	.	.	.	.
SMILES	PINK1 expr mod	12-LOX inh	SW480 rereplic	KB-V1 MDR tox	KB-3-1 tox	MCF10A rereplic
O=S(=O)(Nc1cccc(C(F)(F)F)c1)c1ccc(-c2cnc(C3CC3)o2)cc1	?	?	.	8.2µM*	10.3µM*	.
CN(C)S(=O)(=O)c1cccc(NC(=S)N/N=C/c2ccco2)c1	0.6%	0.0%	-1.1%	i	i	0.5%
O=C(Nc1ccc(O)cc1)c1ccc(NC(=O)c2cccs2)cc1	6.9%	-29.7%	-10.1%	i	18.4µM*	18.4µM*
Cc1ccc(-c2nc(N=Nc3ccc(O)cc3)n[nH]2)cc1	0.1%	-12.3%	-3.4%	13µM*	i	?
O=C1c2ccccc2C(=O)N1CC(=O)N1c2ccccc2Sc2ccccc21	0.3%[38.3 µM]	4.0%	-2.2%	i	i	-7.1%
COc1ccc(N2CCN(CC(=O)c3ccc(Cl)cc3)CC2)cc1	0.9%	-46.4%	-2.3%	?	i	18.4µM*
CCc1c(C)c2ccc(OCC(=O)N(C)C)c(C)c2oc1=O	5.8%[38.3 µM]	0.0%	-10.5%	10.3µM*	i	4.2%
C[n+]1cccc(C2C(C#N)=C(N)Oc3c2ccc2ccccc32)c1 (stereo unspecified)	0.8%	-19.4%	18.4µM*	?	?	?
CCc1ccc(CNc2ccc(N3CCN(C(C)=O)CC3)cc2)cc1	0.9%	31.6µM*	12.0%	?	i	22.6%
CN(C)c1ccc(C(=O)C(O)c2ccccc2)cc1 (stereo unspecified)	2.1%	-0.2%	-1.4%	i	i	1.4%
CC1=C(C(=O)OCc2ccccc2)C(c2cccc([N+](=O)[O-])c2)NC(=O)N1 (stereo unspecified)	1.0%	?	-10.2%	i	i	2.4%
O=C(COc1ccccc1[N+](=O)[O-])Nc1ccc(N2CCN(C(=O)c3cccs3)CC2)cc1	-0.2%	350.8%	1.3%	9.2µM*	i	22.0%
Nc1ccc(N(CCO)CCO)cc1	2.6%	431.5%	-1.7%	i	i	-3.3%
COc1ccc2c(c1)/C(=N/OC(=O)c1cc(SC)ccc1Cl)CCC2	.	-3.9%	.	.	.	.
CCn1cnc2c1c(=O)n(CC(=O)NCc1ccccc1Cl)c(=O)n2Cc1ccccc1	.	-20.0%	.	.	.	.
Cc1ccc(CN(C(=O)c2ccco2)c2ccc(CC(=O)NCC3CCCO3)cc2)cc1 (stereo unspecified)	.	-18.0%	.	.	.	.
Cc1ccc2c(c1)C(=O)N1[C@H]3c4cc(Cl)ccc4OC[C@@H]3[C@H](c3ccccc3)[C@]1(C)C(=O)N2	7.9%	-2.4%	?	i	?	10.3µM*
CCC1=Nc2cc(C(=O)NCc3ccccc3Cl)ccc2Sc2ccc(C)cc21	7.3%	0.2%	.	?	3.66µM*	.
Nc1ncnc(Nc2cc(Cl)ccc2Cl)c1[N+](=O)[O-]	.	33.1%	.	.	.	.
Cn1c(COc2ccc(C(C)(C)C)cc2)nnc1SCc1ccc(F)cc1	.	-20.7%	.	.	.	.
CC1(C)C2CCC1(C)C(SC(=N)N)C2 (stereo unspecified)	-0.4%	-1.8%	?	18.4µM*	i	12.0%
CCNc1ncc(CN2CCCC(CCc3cccc(C(F)(F)F)c3)C2)cn1 (stereo unspecified)	.	48.9%	.	.	.	.
CCC(Oc1ccccc1)C(=O)Nc1ccccc1C(=O)N1CCCCC1 (stereo unspecified)	1.9%	8.4%	-4.5%	11.6µM*	i	11.9%
O=C(Nc1ccc(F)cc1)c1cnc(N2CCCCC2)c2ccccc12	.	-4.4%	.	.	.	.
CCOc1ccc(NC(=O)N2CCC(c3ccc(C)cc3)C2)cc1 (stereo unspecified)	5.4%	-7.9%	-7.6%	20.6µM*	i	9.2%
